These sequences were tested against CWF19L2 (assay: pooled miR-30 sensor sort-seq; sequence = guide strand). Settings: shRNA.
Note: reference of the scale not given here.

Sequence | sensor-assay potency score (higher = more potent)
TTAGCCAGCTTAATCCACCATC | 0.0576
TTTCTTGACAATTTTGTGCTTT | 0.803
TAATCTTTCTTCACTGTTCTTG | 0.0595
TTGCAGTATCTGTTGTAGCATA | -0.923
TTGTTTCTCAGCTTGTTCCTTC | 0.329
TTTACTAAGTCTGATTCTCTAC | -0.315
TTAGTAATCGATGACACACTAC | -0.494
TAATCCACCATCTTCTACCACT | -1.06
TGTTGTAGCATATCTATCCCTT | -0.316
TTCTACTTTGTTTCTCAGCTTG | 0.279
TAAATTAACTGAACAATTCGGA | 0.661
TTAGATTCTCTTCTACACGTTT | -0.587

What follows are sequences tested against CXCL1 in the same assay as above. Settings: shRNA.

Sequence | sensor-assay potency score (higher = more potent)
TTCACGTTCACACTTTGGATGT | -1.04
ACACTTTGGATGTTCTTGGGGT | -0.0598
TCGATGATTTTCTTAACTATGG | -1.57
TTCCGCCCATTCTTGAGTGTGG | -0.98
TTCGATGATTTTCTTAACTATG | -1.26

From the OligoGym collection
